# Bioassay records: PubChem, several laboratories
# Shown are actives, neighbours in structure and some others; about 3.2% of the full set was active somewhere.
# LGR2 inh = blocks bursicon-induced cAMP signaling via Drosophila LGR2; hit rate 0.35% among 380,000; inhibition, % at 9.99 µM; AID 720647; HEK293 LGR2, CRE-luciferase, bursicon-stimulated, 4 h;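 active means drop in luminescence signal, shown as inhibition above about 50% in the replicate tests, limit read from the data, passing the limit was not always enough; inconclusive means probably only some replicates passing the limit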;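 further: agonist challenge used bursicon conditioned medium at about half maximal strength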
# TROY NFkB inh = blocks TROY-dependent signaling in reporter cells | inhibition, % at 10 µM | Q293 LMP1-TROYcd NF-kB luciferase reporter, 4 h | hit rate 0.98% among 360,000;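 active means compounds whose plate-normalised and pattern-corrected inhibition of the luciferase reporter signal at the single screening dose is 50% or more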
# EBV LMP1 NFkB = inhibitors of Epstein-Barr LMP1-induced NF-kappaB reporter; LMP1-induced NF-kappaB luciferase reporter cells, luminescence; inhibition, % at 12.5 µM; AID 504558; hit rate 0.69% among 350,000; in the data active means inhibition above about 41%; inconclusive means no clear call, values can overlap the other calls;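 further: 0% = neutral control wells and 100% = reference inhibitor control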
# PAX8 reporter = lowers PAX8-driven luciferase in RMG-I cells; RMG-I TPO-luciferase reporter, SteadyGlo, 24 h; inhibition, % at 12.6 µM; hit rate 1.2% among 360,000; AID 652154;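 active means mean replicate inhibition at least 60% with every replicate also reaching 60%; inconclusive means only one of the two criteria is met; inactive means mean below 60% and not all replicates reaching 60%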;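 further: luciferase light reporting Pax8 driven TPO promoter activity; plate controls were median of neutral control wells for no effect and mitoxantrone controls for full effect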
# EWS-Fli inh = inhibitors of EWS/Fli oncoprotein transcriptional activity; inhibition, % at 12.6 µM; hit rate 0.67% among 350,000; A673 NR0B1-luciferase reporter, viability-normalised;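 active means mean inhibition of at least 50% after viability correction, with every replicate also passing that limit; inconclusive means mean reaches 50% but only one of two replicates passes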;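 further: firefly luciferase signal divided by Alamar Blue viability fluorescence both relative to DMSO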
# TWEAK Fn14 block = blocks TWEAK-Fn14 interaction in a reporter cell assay. TWEAK-stimulated Fn14 reporter cells, luciferase luminescence, 8 h. inhibition, % at 10 µM. hit rate 2% among 360,000; in the data active means inhibition above about 50%
# Starred values were filed as active, the others as inactive; ? = inconclusive; nt = no result given.
SMILES,LGR2 inh,TROY NFkB inh,EBV LMP1 NFkB,PAX8 reporter,EWS-Fli inh,TWEAK Fn14 block
CC1(C)CC(NS(=O)(=O)c2ccc(S(N)(=O)=O)cc2)CC(C)(C)N1,8.1,15.8,-13.7,-6.9,3.5,-4.4
CCC(=O)N[C@H]1CC[C@H](CC(=O)NCc2ccccc2OC)O[C@@H]1CO,3.0,nt,nt,2.4,2.6,nt
COC(=O)C1CCN(C(=O)COC(=O)c2ccc(OC)c(S(=O)(=O)N3CCCc4ccccc43)c2)CC1,5.0,33.6,0.0,-15.6,-17.8,50.7*
CN1/C(=C\C(=O)c2cccnc2)C(C)(C)c2ccccc21,-13.2,-25.7,-11.7,-19.5,-16.9,-23.1
Cc1nnnn1/C(=C\c1ccccc1)C(=O)OCC(=O)Nc1ccc(Cl)cc1F,-4.9,65.4*,-4.2,6.8,45.2,69.8*
Cc1cccc(N2CCN(C(=S)c3ccc4c(c3)OCO4)CC2)c1,-5.2,0.8,11.0,-10.0,42.1,7.7
O=C(C[C@H]1CC[C@H]2[C@@H](COC[C@@H](O)CN2S(=O)(=O)c2cccc(Cl)c2)O1)Nc1ccccc1,3.0,nt,nt,-7.8,-1.8,nt
CN1/C(=C\C(=O)COC(=O)c2ccco2)C(C)(C)c2ccccc21,18.4,-1.9,4.5,27.7,-8.6,-6.7
CCOc1ccc(N2CC(O)=C(c3nc4ccccc4c(=O)[nH]3)C2=N)cc1,24.7,-33.1,45.8*,3.9,-6.8,-12.2
CC(C)C(=O)Nc1ccc(NC(=O)c2ccccn2)cn1,nt,41.9,33.5,nt,nt,75.7*
O=C(C[C@@H]1C[C@H]2c3cc(NS(=O)(=O)c4ccc(F)cc4)ccc3O[C@H]2[C@@H](CO)O1)NCc1ccc(-c2ccccc2)cc1,15.8,nt,nt,73.5*,-10.1,nt
Cc1ccccc1Cn1nnc2c1C(=O)c1ccccc1C2=O,nt,50.1*,-6.9,nt,nt,8.9
Cc1noc(C)c1S(=O)(=O)Nc1ccc2c(c1)C(=O)N([C@H](C)CO)C[C@@H](C)[C@@H](CN(C)C(=O)Nc1ccc3c(c1)OCO3)OCCCC[C@@H](C)O2,3.6,nt,nt,nt,7.6,nt
COc1ccccc1C(=O)NC(=S)N1CCCc2ccccc21,-30.5,48.6,-23.9,nt,-66.2,59.4*
COc1cccc(S(=O)(=O)N(C)C[C@H]2OCc3ccccc3-c3c(n(C)c4ccccc34)C(=O)N([C@H](C)CO)C[C@@H]2C)c1,-0.1,nt,nt,65.7*,21.3,nt
C[C@@H]1CN([C@H](C)CO)C(=O)c2cc(NC(=O)CCCN(C)C)ccc2O[C@@H](C)CCCCO[C@H]1CN(C)Cc1ccc2c(c1)OCO2,0.2,nt,nt,-11.0,-5.4,nt
Cc1ccc(S(=O)(=O)N(C)C[C@H]2OCCCC[C@H](C)Oc3ccc(NS(=O)(=O)c4ccc(Cl)cc4)cc3C(=O)N([C@@H](C)CO)C[C@H]2C)cc1,-1.7,nt,nt,25.1,-5.9,nt
C[C@H](CO)N1C[C@H](C)[C@H](CN(C)C(=O)Nc2ccc(F)cc2)Oc2ncc(C#CCN(C)C)cc2C1=O,1.3,nt,nt,nt,-15.1,nt
C[C@@H]1CN([C@@H](C)CO)C(=O)c2cc(C#Cc3ccncc3)cnc2O[C@@H]1CN(C)Cc1ccncc1,4.3,nt,nt,nt,-24.5,nt
CC(=O)c1ccc(Nc2cc(C)nc3ccc(C)cc23)cc1,62.2*,-28.0,-31.1,22.1,13.8,-12.0
C[C@@H]1CN([C@H](C)CO)S(=O)(=O)c2ccc(Br)cc2O[C@H]1CN(C)C(=O)C1CCC1,-8.2,nt,nt,nt,-8.4,nt
OCCCNc1ncnc2c1[nH]c1ccccc12,-10.5,-12.3,-0.7,11.1,7.5,-5.8
O=C(O)c1cc(-c2ccc(-c3c(-c4ccc5c(c4)OCO5)noc3-c3ccsc3)cc2)nc2ccccc12,-78.4,39.3,-3.6,-130.2,-100.8,56.7*
CCCCc1ccc(NC(=O)CSc2nc(=O)n(CCN(C)C)c3c2CCC3)cc1,6.5,10.3,-3.8,24.3,9.0,14.6
C[C@@H]1CCCCO[C@H](CN(C)C(=O)c2ccccc2)[C@H](C)CN([C@@H](C)CO)C(=O)c2cc(NC(=O)c3ccncc3)ccc2O1,40.0,nt,nt,14.1,-2.7,nt
SMILES,LGR2 inh,TROY NFkB inh,EBV LMP1 NFkB,PAX8 reporter,EWS-Fli inh,TWEAK Fn14 block
CCCNC(=O)Nc1ccc2c(c1)OC[C@@H](C)N(Cc1ccc(-c3ccccn3)cc1)C[C@H](C)[C@@H](OC)CN(C)C2=O,-0.9,nt,nt,29.5,4.3,nt
CCCCN1C(=N)N([C@@H](C)CN2CCC[C@H]2CN2C(N)=NC[C@@H]2Cc2ccccc2)C[C@H]1Cc1ccccc1,8.5,4.5,-14.5,49.0,-4.1,-16.3
Cc1ccc(NC(=O)c2cnn(-c3ccccc3)c2C)cc1C,85.1*,62.6*,8.1,0.6,55.8*,84.9*
COc1ccc(OC)c(NC(=O)COc2coc(CN3CCc4ccccc43)cc2=O)c1,-0.5,8.9,49.9*,15.6,5.5,12.3
O=C1/C(=C\c2cc([N+](=O)[O-])ccc2O)SC(=S)N1Cc1ccc(Cl)cc1,14.9,52.7*,-3.3,8.6,12.8,72.4*
CCOc1ccc(NC(=O)c2ccc(N3CC4CC(C3)c3cccc(=O)n3C4)c(NC(=O)c3cccnc3)c2)cc1 (stereo not drawn),-2.0,-16.4,60.6*,7.2,2.5,-21.3
Cc1ccccc1C(=O)N1CCC2CC1c1cc(-c3ccc(F)cc3)ccc12 (stereo not drawn),-8.4,37.2,3.8,6.4,5.9,42.1
CCN(Cc1ccccc1)S(=O)(=O)c1ccccc1Br,11.4,2.3,2.0,11.9,-12.6,-17.0
C[C@@H]1CCCCO[C@@H](CN(C)C)[C@@H](C)CN([C@H](C)CO)C(=O)c2cc(NC(=O)C3CCCCC3)ccc2O1,-3.7,nt,nt,-7.4,-2.6,nt
CCOC(=O)c1ccc(N2CC(O)=C(c3nc4ccccc4c(=O)[nH]3)C2=N)cc1,nt,-5.4,2.0,nt,nt,-27.5
Cc1noc(C)c1NC(=O)N(C)C[C@H]1Oc2ccc(NC(=O)CCCCCC(=O)Nc3ccccc3N)cc2C(=O)N([C@@H](C)CO)C[C@@H]1C,3.7,nt,nt,nt,0.0,nt
COc1cc(COCC(O)CN2C(C)CCCC2C)cc(OC)c1OC (stereo not drawn),4.2,-8.1,87.8*,-1.4,9.9,-5.8
O=C1C(F)=CC(COC(c2ccccc2)(c2ccccc2)c2ccccc2)OC1n1cc(F)c(=O)[nH]c1=O (stereo not drawn),26.6*,45.7,-2.9,18.0,69.4*,108.6*
CCOC(=O)c1c(NC(=S)N2CCOCC2)sc2c1CCN(C(=O)OCC)C2,62.6*,13.0,nt,27.4,14.2,9.1
Cc1csc(-c2cc(C(=O)NCc3cc(C(F)(F)F)cc(C(F)(F)F)c3)n[nH]2)c1,17.6,52.4*,nt,5.9,-1.6,-80.0
CO[C@@H]1CN(C)C(=O)c2ccc(NC(=O)C3CC3)cc2OC[C@H](C)N(C(=O)c2ccncc2)C[C@H]1C,0.3,nt,nt,-15.0,-6.3,nt
CCN(CC)CCNC(=O)c1ccc(NC(=O)c2cn(-c3ccc(F)cc3)nc2-c2cccc(OC)c2)cc1,1.9,-33.7,-9.8,53.3,58.6*,-70.3
Cc1ccc2nc(N(CCCN(C)C)C(=O)c3sc4ccccc4c3Cl)sc2c1,7.4,50.4*,6.8,nt,nt,73.3*
C[C@@H]1CCCCO[C@@H](CN(C)CC2CCCCC2)[C@@H](C)CN([C@@H](C)CO)C(=O)c2cc(NC(=O)Nc3ccc(F)cc3)ccc2O1,-1.4,nt,nt,-14.8,-3.1,nt
C[C@H]1CN([C@@H](C)CO)C(=O)Cc2cc(NC(=O)NC3CCCCC3)ccc2O[C@H]1CN(C)S(=O)(=O)c1ccc(Cl)cc1,23.9,nt,nt,78.7*,-4.9,nt
CN1CCN(C(=O)c2ccccc2N(Cc2ccccc2)S(C)(=O)=O)CC1,nt,7.1,0.9,nt,nt,72.0*
COc1ccc(-c2[nH]c(-c3ccc(C(=O)O)cc3)nc2-c2ccccc2)cc1,nt,-19.2,-1.6,-22.8,nt,3.6
CCOc1ccc(C(=O)CCC(=O)Nc2ccc(C)c(S(=O)(=O)N3CCCCC3)c2)cc1,8.2,17.2,5.8,-1.5,13.2,-8.4
